This is a sample that favours compounds with a hit; in the whole collection about 1.6% have one here.
KCNQ2 inh: rat KCNQ2 potassium channel inhibitors, primary screen, cell-based, CHO-K1, FluxOR thallium flux, B-score; Potassium voltage-gated channel subfamily KQT member 2 (Rattus norvegicus), O88943; 20 min; stronger effect = lower value; B-score at 10 µM; actives 1.1% (n = 310,000);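 active = fluorescence ratio B-score at most minus 3 library SDs, with starting brightness B-score within 2 library SDs, cut at about -5.5 in these data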
KCNQ2 pot: potentiators of rat KCNQ2 potassium channel | CHO-K1 KCNQ2, FluxOR thallium flux fluorescence; stronger effect = higher value | B-score at 10 µM | actives 0.54% (n = 310,000);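 active = fluorescence ratio B-score at least 3 SD of library B-scores, with initial fluorescence B-score within 3 of them, cut at about 5.3 in these data; same plate scores as AID 2156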;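 note: B-score of peak minus minimum over baseline fluorescence ratio after K+ and Tl+ stimulus; positive B-score means potentiation of KCNQ2 with more thallium influx and brighter signal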
Kir21 confirm: mouse Kir2.1 channel blockers, retest, confirmation, cell-based, FluxOR thallium flux, duplicate. Tl flux remaining, % of negative control (stronger effect = lower value), % at 10 µM. shares compounds with KCNQ2 pot. Kir2.1-expressing cells, FluxOR thallium flux fluorescence; stronger effect = lower value. actives 41% (n = 2,300);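 active = Primary-screen hit whose thallium flux fell at least 3 control SD below untreated wells in both duplicates, with normal baseline fluorescence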;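 note: 0% = blank wells without stimulus and 100% = stimulated no-compound controls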
HEK293 ctr: counter-screen for Kir2.1 inhibitors: effect in parental HEK293 cells; actives 19% (n = 2,300); FluxOR signal as % of negative control (100 = no effect), % at 10 µM; shares compounds with KCNQ2 pot; FluxOR thallium flux fluorescence; 0% = unstimulated blank wells;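 active = dye signal at least 3 control SD above or below untreated wells in both duplicates, raw fluorescence within 3, either direction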;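 note: percent is based on the flux ratio of peak minus minimum fluorescence over baseline F0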
CHO-K1 ctr: nonspecific thallium flux increase in parental CHO-K1, confirmation, counter-screen for KCNQ2 potentiator project, cell-based, FluxOR thallium flux, duplicate; parental CHO-K1 cells, FluxOR thallium flux fluorescence; zero = vehicle mean+3SD, 100% = vehicle-minus-blank window; AID 2282, 2010; activity increase over 3SD of controls, % at 10 µM; shares compounds with KCNQ2 pot; actives 43% (n = 1,200);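 active = signal rise of at least 3 SD above the untreated control mean, in both duplicate wells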;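 note: counter screen of KCNQ2 potentiator hits so any rise reflects channel-independent effects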
KCNQ1 pot spec: human KCNQ1 channel potentiation off-target, confirmation, selectivity assay for KCNQ2 potentiator project, cell-based, CHO, FluxOR thallium flux; shares compounds with KCNQ2 pot; CHO KCNQ1 stable, FluxOR thallium flux fluorescence; beyond 3SD, as % of vehicle-control signal; activation over 3SD threshold, % at 10 µM; actives 28% (n = 1,200);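 active = fluorescence ratio rise of at least 3 SD of vehicle wells above their mean, in both replicate wells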;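 note: 0% = vehicle mean plus 3 SD and 100% = vehicle minus unstimulated blank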
KCNQ2 pot confirm: rat KCNQ2 channel potentiators, confirmation, cell-based, CHO, FluxOR thallium flux, duplicate. potentiation, less the hit threshold, % at 10 µM. shares compounds with KCNQ2 pot. actives 68% (n = 1,200). CHO-KCNQ2 cells, FluxOR thallium flux fluorescence. AID 2287, 2010;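 active = fluorescence ratio rising 3 SD or more over the vehicle control mean in both replicates, plus primary screen hit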;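 note: peak minus minimum thallium fluorescence divided by baseline after K/Tl stimulus; 0% = vehicle mean plus 3 SD and 100% = vehicle minus unstimulated blank difference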
Kir21 spec: mouse Kir2.1 channel activation off-target, confirmation, selectivity assay for KCNQ2 potentiator project, cell-based, HEK293, FluxOR thallium flux. HEK293 Kir2.1, FluxOR thallium flux fluorescence. activity over 3SD threshold, % at 10 µM. actives 2% (n = 1,200). shares compounds with KCNQ2 pot;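 active = fluorescence ratio rise of at least 3 SD above the vehicle-control mean, seen in both replicates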;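 note: 0% = vehicle mean plus 3 SD and 100% = vehicle minus no-stimulus blank window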
KCNQ2 W236L MoA: potentiators of retigabine-insensitive KCNQ2 W236L, mechanism study for KCNQ2 potentiator project, cell-based, rat KCNQ2 W236L, CHO, automated patch clamp; shares compounds with KCNQ2 pot; actives 10% (n = 940); current increase over 3SD of negative controls (%), stronger effect = higher value, % at 25 µM; automated patch clamp current;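 active = current increase at least 3 SD of the untreated controls above them in both duplicate recordings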
Target sequence (O88943 whole entry W236L, looked up): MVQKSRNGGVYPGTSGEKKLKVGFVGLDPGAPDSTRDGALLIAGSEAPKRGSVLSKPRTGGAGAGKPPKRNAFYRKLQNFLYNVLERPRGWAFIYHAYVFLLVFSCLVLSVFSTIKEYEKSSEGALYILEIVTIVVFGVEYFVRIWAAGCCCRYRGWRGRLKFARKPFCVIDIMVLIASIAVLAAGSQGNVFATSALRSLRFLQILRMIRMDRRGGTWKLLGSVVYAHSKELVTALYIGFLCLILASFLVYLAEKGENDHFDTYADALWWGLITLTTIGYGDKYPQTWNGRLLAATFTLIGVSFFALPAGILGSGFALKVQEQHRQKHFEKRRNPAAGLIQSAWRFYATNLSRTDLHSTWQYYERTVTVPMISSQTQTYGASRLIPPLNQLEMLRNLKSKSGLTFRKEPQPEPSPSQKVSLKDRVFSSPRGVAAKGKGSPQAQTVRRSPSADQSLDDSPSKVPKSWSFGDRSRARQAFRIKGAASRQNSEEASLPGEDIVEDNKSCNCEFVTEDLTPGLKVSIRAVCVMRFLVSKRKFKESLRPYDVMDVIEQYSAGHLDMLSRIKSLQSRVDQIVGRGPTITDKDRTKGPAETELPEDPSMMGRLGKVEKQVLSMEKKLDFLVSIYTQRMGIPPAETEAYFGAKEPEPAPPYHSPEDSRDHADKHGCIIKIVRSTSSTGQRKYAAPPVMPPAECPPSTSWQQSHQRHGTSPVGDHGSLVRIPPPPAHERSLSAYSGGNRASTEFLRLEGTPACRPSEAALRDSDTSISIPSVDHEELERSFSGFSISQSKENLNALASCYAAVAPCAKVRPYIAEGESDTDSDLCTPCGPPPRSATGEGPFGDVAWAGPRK
* hit, by the source's call; i = inactive; nt = no result shown.

SMILES	KCNQ2 inh	KCNQ2 pot	Kir21 confirm	HEK293 ctr	others
C=CCNC(=S)NC(=O)c1ccc(C)c(Br)c1	i	5.7*	i	i	CHO-K1 ctr=22*;KCNQ1 pot spec=-26;KCNQ2 pot confirm=-12;Kir21 spec=-40
Cc1c(Br)cc(C(=O)OC2CCN(C)CC2)c(C)c1C	i	0.45	25%*	i
COc1ccc(N(CC(=O)NCc2ccc(F)cc2)C(=O)Cn2nnc(-c3ccc(C)o3)n2)cc1OC	i	1.1	nt	nt
c1ccc(Nc2nc(NCc3ccco3)c3ccccc3n2)cc1	i	nt	nt	nt
CC1Cc2ccccc2N1Cc1cccc([N+](=O)[O-])c1 (configuration not stated)	i	nt	nt	nt
Cc1ccc(C(CCN)c2ccco2)cc1 (configuration not stated)	i	nt	nt	nt
COc1ccccc1CC(NC(C)=O)C(=O)NC1CCN(C(=O)Nc2ccccc2F)CC1 (configuration not stated)	i	1.1	nt	nt
Cc1ccc(C)c(Cn2c3ccccc3c3cnn(CC(=O)NCCCN4CCCCC4)c(=O)c32)c1	i	0.21	60%*	i
CC1(C)Cc2cccc(OCC(=O)N3CCN(c4cccc(Cl)c4)CC3)c2O1	i	nt	nt	nt
C/C(=N\NC(=O)CSc1nc(C)cc(C)n1)c1cccc([N+](=O)[O-])c1	i	0.56	nt	nt
Nc1c2c(nc3ccccc13)N(C1CCCCC1)CC2	i	0.77	nt	nt
Cc1cc(C)nc(SCC(=O)N2CCc3ccccc32)n1	i	nt	nt	nt
CCN1c2ccccc2-c2nc3ccccc3n2C1c1ccco1 (configuration not stated)	i	nt	i	i
CCN(CC)C(=S)SCC(=O)Nc1ccc(F)cc1	i	6.4*	i	i	CHO-K1 ctr=-11;KCNQ1 pot spec=-15;KCNQ2 pot confirm=3.2*;Kir21 spec=-43;KCNQ2 W236L MoA=i
O=C(NCC1COCCO1)c1ccc2nc(Cc3cccc(Cl)c3)oc2c1 (configuration not stated)	i	0.06	nt	nt
OC(CNCc1ccco1)Cn1c2ccccc2c2ccccc21 (configuration not stated)	i	nt	72%*	i
CCCCCCCn1c2c(c(=N)c3c1CCC3)CCCC2	i	1.9	28%*	i
Cc1ccc(C(C)NC(=S)NC2CCCCC2)cc1C (configuration not stated)	i	25*	i	i	CHO-K1 ctr=-30;KCNQ1 pot spec=8.7*;KCNQ2 pot confirm=103*;Kir21 spec=-51;KCNQ2 W236L MoA=i
O=Cc1ccc(OCC(=O)NCC2CCCO2)cc1 (configuration not stated)	i	1.1	nt	nt
Cc1ccc(O)c(Nc2nc(-c3ccccc3)nc3ccccc23)c1	i	0.61	nt	nt
CCOC(=O)C1CCN(S(=O)(=O)c2cn(C)c(C)n2)CC1	i	nt	nt	nt
COC(=O)c1nc(NC(=S)NC(=O)c2cccs2)sc1C	i	5.8*	i	140%*	CHO-K1 ctr=5.0*;KCNQ1 pot spec=-30;KCNQ2 pot confirm=-2;Kir21 spec=-37;KCNQ2 W236L MoA=i
Cc1ccc(C(C)C)cc1S(=O)(=O)NC1CC(C)(C)NC(C)(C)C1	i	1.7	nt	nt
COc1cccc(C(=O)NC(C)c2cccc3ccccc23)c1OC (configuration not stated)	i	nt	nt	nt
COc1cccc(CN(C)C(=O)c2sccc2-c2ccccc2)c1OC	i	nt	nt	nt
SMILES	KCNQ2 inh	KCNQ2 pot	Kir21 confirm	HEK293 ctr	others
CC(C)Oc1ccccc1NC(=O)CSc1nc2ccccc2c(=O)n1C	i	1.2	58%*	i
CCOc1cc(CNCCO)cc(Br)c1OCc1cccs1	i	0.12	23%*	i
COCCNC(=O)c1cc2nc(-c3ccc(F)cc3)cc(C(F)(F)F)n2n1	i	nt	nt	nt
O=C(Nc1ncccc1O)c1ccc(S(=O)(=O)Nc2ccccc2)cc1	i	nt	nt	nt
O=C1CC(N2CCN(Cc3ccccc3)CC2)C(=O)N1CCc1ccccc1 (configuration not stated)	i	0.92	nt	nt
Cc1nc(-c2ccc(Cl)cc2)sc1C1(C)CC(c2ccc(C#N)cc2)=NO1 (configuration not stated)	i	nt	nt	nt
COCC(C)NCc1cccc2ccccc12 (configuration not stated)	i	2.5	nt	nt
O=C(CNC(=O)c1cccs1)OCC(=O)c1ccccc1Cl	i	1.1	nt	nt
Cn1c(=O)c2c(nc(Cl)n2CC(=O)NC2(C#N)CCCCC2)n(C)c1=O	i	0.13	nt	nt
Cc1cc(C(=O)OCC(=O)Nc2ccc(F)cc2)c(C)o1	i	5.7*	i	i	CHO-K1 ctr=74*;KCNQ1 pot spec=-10;KCNQ2 pot confirm=-3;Kir21 spec=-34;KCNQ2 W236L MoA=i
CN(Cc1ccccc1F)C(=O)c1ccccc1Sc1ccccc1C#N	i	nt	nt	nt
COc1cccc(NC(=O)c2cccs2)c1	i	1.9	nt	nt
COc1cc(OC)c(OC)cc1CCC(C)NCCC(c1ccccc1)c1ccccc1 (configuration not stated)	i	0.21	48%*	i
OC(CNCCc1ccccc1)c1ccccc1 (configuration not stated)	i	0.18	44%*	i
N#CC(c1ccc(Cl)cc1)c1ccc2c(C(F)(F)F)cc(C(F)(F)F)nc2n1 (configuration not stated)	i	18*	i	i	CHO-K1 ctr=-22;KCNQ1 pot spec=47*;KCNQ2 pot confirm=21*;Kir21 spec=-36;KCNQ2 W236L MoA=i
